# PubChem BioAssay (EPA / NIEHS)
# Results filed as inconclusive are left out. Active and inactive are the calls of the source. How the source made its calls: active means hit-call score of the fitted dose curve at least 0.9, where 1 is the maximum; inconclusive means response in the unintended direction; inactive means score below 0.9.
# Legend:
# [1] = molecular target: human Esterase Plasma (ES), BCHE (gene 590) (UniProt P06276); assay: NVS_ENZ_hES: NovaScreen (NVS) Enzymatic Assay for human Esterase Plasma (ES) (AID 2283157)
# Sequence of human Esterase Plasma (ES), BCHE (gene 590) (P06276 whole entry, looked up): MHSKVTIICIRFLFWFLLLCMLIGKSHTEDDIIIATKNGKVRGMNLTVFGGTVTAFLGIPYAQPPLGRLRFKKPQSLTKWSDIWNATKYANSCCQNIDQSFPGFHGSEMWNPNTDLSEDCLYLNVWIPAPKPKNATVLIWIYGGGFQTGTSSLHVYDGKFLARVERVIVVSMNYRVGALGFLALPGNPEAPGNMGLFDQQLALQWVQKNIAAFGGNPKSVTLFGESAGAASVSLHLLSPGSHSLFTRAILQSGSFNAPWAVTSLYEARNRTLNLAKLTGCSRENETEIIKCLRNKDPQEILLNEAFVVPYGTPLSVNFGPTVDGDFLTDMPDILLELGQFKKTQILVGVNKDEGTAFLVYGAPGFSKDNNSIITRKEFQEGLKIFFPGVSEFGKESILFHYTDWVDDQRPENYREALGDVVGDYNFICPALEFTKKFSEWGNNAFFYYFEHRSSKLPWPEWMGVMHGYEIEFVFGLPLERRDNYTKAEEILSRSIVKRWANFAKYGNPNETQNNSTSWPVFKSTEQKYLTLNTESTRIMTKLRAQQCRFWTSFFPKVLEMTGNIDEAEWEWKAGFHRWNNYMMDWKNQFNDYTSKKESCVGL
# Outline: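 Screening ran at 25 uM in duplicate, followed by singleton concentration series reaching 50 uM for actives. Human plasma protein, colorimetric detection, 0.25 h exposure, DMSO negative control.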
# [2] = molecular target: human Janus Kinase 2 (Jak2), JAK2 (gene 3717) (UniProt O60674); assay: NVS_ENZ_hJak2: NovaScreen (NVS) Enzymatic Assay for human Janus Kinase 2 (Jak2) (AID 2283169)
# Sequence of human Janus Kinase 2 (Jak2), JAK2 (gene 3717) (O60674 whole entry, looked up): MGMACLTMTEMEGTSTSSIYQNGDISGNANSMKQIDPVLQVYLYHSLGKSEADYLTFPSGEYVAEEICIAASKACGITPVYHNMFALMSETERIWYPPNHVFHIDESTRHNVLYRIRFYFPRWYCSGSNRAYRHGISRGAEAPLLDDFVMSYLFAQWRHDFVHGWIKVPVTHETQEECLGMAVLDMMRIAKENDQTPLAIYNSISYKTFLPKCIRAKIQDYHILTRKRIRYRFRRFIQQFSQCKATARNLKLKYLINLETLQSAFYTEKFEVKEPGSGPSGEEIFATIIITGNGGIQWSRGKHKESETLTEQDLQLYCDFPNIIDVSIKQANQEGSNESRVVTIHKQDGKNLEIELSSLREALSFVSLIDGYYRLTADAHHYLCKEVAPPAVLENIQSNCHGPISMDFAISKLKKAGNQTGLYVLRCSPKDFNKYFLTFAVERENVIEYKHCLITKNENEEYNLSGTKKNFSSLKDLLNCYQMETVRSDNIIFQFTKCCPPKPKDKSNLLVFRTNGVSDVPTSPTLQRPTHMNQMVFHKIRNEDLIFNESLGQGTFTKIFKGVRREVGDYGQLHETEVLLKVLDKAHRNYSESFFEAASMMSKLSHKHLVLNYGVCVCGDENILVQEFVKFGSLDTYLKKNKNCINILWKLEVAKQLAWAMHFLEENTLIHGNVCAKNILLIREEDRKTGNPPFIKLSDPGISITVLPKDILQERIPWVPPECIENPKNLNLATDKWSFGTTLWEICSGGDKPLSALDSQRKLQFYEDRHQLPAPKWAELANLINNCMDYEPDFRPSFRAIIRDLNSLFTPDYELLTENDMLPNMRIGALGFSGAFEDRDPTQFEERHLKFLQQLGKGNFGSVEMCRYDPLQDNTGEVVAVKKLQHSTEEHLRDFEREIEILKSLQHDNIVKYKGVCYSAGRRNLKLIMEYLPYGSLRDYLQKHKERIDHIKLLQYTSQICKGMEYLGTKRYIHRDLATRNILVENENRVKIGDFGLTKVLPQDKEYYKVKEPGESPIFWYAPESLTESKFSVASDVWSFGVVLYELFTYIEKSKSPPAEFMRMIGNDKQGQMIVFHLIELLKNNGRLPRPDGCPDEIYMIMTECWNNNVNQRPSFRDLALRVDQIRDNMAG
# Outline: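 Single-point duplicate screen at 25 uM, with hits run in concentration series to a 50 uM top dose. Substrate-product separation by mobility shift with fluorescence detection, 1 h post-dosing; DMSO baseline.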
# [3] = molecular target: human Elastase, ELANE (gene 1991) (UniProt P08246); assay: NVS_ENZ_hElastase: NovaScreen (NVS) Enzymatic Assay for human Elastase (AID 2283153)
# Outline: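 Concentration-response to 50 uM max, run singly for chemicals passing a threshold (e.g., 30% inhibition) in a duplicate 25 uM single-point screen. Neutrophil-derived human elastase, absorbance read-out of enzyme activity at 1.5 h; DMSO baseline.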
# [4] = molecular target: Collagenase 3 (Homo sapiens) (UniProt P45452); assay: NVS_ENZ_hMMP13: NovaScreen (NVS) Enzymatic Assay for human Matrix Metalloproteinase-13 (MMP13) (AID 2283182)
# Outline: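 Recombinant MMP13 cleaving fluorescent substrate, cell-free, measured 1 h after dosing. Primary duplicate screen at 25 uM; actives tested in concentration-response up to 50 uM; loss of signal relative to DMSO.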
# [5] = molecular target: human Matrix Metalloproteinase-7 (MMP7), MMP7 (gene 4316) (UniProt P09237); assay: NVS_ENZ_hMMP7: NovaScreen (NVS) Enzymatic Assay for human Matrix Metalloproteinase-7 (MMP7) (AID 2283183)
# Sequence of human Matrix Metalloproteinase-7 (MMP7), MMP7 (gene 4316) (P09237 whole entry, looked up): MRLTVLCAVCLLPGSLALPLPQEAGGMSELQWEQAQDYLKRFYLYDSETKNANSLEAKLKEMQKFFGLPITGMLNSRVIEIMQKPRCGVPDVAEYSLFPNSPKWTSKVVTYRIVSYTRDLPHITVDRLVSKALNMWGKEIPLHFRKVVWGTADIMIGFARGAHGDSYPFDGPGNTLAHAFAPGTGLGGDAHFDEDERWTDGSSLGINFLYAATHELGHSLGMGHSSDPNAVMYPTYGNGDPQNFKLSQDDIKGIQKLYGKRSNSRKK
# Outline: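 Compounds first tested at 25 uM in duplicate, then at up to 50 uM in concentration series if active. Protease activity measured by fluorescence intensity 1 h after dosing, with fitting relative to DMSO.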
# [6] = molecular target: human Matrix Metalloproteinase-3 (MMP3), MMP3 (gene 4314) (UniProt P08254); assay: NVS_ENZ_hMMP3: NovaScreen (NVS) Enzymatic Assay for human Matrix Metalloproteinase-3 (MMP3) (AID 2283185)
# Sequence of human Matrix Metalloproteinase-3 (MMP3), MMP3 (gene 4314) (P08254 whole entry, looked up): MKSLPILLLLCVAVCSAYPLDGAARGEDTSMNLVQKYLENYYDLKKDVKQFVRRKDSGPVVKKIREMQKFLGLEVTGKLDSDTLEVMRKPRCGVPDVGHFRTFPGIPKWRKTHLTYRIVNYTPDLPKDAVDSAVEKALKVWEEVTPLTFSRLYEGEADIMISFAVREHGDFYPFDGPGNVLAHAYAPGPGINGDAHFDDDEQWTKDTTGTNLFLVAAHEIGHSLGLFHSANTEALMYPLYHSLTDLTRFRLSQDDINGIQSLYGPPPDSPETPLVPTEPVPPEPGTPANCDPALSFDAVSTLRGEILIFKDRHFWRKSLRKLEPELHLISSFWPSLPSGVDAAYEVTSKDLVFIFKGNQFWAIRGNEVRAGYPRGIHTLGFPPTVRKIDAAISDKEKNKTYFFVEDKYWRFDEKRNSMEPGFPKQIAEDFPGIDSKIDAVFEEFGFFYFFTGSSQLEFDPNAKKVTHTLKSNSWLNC
# Outline: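 Fluorescent substrate turnover by recombinant MMP3 read after 1 h, signal loss scored against DMSO. Compounds first run in duplicate at 25 uM single dose, then actives confirmed by concentration series.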
# [7] = molecular target: human Phosphodiesterase 4A1 (PDE4A1), PDE4A (gene 5141) (UniProt P27815); assay: NVS_ENZ_hPDE4A1: NovaScreen (NVS) Enzymatic Assay for human Phosphodiesterase 4A1 (PDE4A1) (AID 2283191)
# Sequence of human Phosphodiesterase 4A1 (PDE4A1), PDE4A (gene 5141) (P27815 whole entry, looked up): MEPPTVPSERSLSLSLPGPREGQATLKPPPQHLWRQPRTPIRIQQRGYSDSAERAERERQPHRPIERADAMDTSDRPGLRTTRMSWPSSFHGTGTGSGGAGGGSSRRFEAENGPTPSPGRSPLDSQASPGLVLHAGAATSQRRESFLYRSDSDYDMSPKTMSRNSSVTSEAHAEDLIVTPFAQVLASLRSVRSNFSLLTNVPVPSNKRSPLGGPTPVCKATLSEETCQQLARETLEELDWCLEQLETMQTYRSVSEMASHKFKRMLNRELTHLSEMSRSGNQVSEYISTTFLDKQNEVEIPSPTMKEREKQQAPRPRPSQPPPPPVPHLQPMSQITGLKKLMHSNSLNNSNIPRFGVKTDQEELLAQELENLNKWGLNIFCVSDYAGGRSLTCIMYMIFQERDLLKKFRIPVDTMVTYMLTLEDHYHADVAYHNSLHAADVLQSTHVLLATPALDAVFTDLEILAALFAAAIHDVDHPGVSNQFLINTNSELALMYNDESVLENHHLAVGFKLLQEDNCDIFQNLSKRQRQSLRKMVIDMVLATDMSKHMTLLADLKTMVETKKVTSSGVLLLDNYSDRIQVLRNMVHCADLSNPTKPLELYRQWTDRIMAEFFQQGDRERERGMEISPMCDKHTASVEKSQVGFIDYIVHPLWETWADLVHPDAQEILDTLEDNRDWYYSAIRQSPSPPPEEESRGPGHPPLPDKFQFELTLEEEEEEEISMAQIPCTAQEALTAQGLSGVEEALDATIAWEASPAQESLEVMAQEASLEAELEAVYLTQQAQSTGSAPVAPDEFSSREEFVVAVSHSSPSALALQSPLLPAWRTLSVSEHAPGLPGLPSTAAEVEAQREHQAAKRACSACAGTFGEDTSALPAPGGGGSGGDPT
# Outline: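 Fluorescent substrate turnover by recombinant PDE4A1 read after 1 h by mobility-shift separation. Primary duplicate screen at 25 uM; hits retested in concentration series with a 50 uM maximum, relative to DMSO.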
# [8] = molecular target: human Phosphodiesterase 5 (PDE5), PDE5A (gene 8654) (UniProt O76074); assay: NVS_ENZ_hPDE5: NovaScreen (NVS) Enzymatic Assay for human Phosphodiesterase 5 (PDE5) (AID 2283194)
# Outline: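 Screening began in duplicate at 25 uM, with actives taken into concentration-response. Enzyme activity of recombinant PDE5 toward its substrate was measured at 1 h by fluorescence mobility-shift detection, relative to DMSO controls.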
# [9] = molecular target: human Ephrin type-A Receptor 1 (EphA1), EPHA1 (gene 2041) (UniProt P21709); assay: NVS_ENZ_hEphA1: NovaScreen (NVS) Enzymatic Assay for human Ephrin type-A Receptor 1 (EphA1) (AID 2283158);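 further: activity is signal loss versus DMSO meaning EphA1 kinase inhibition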
# Sequence of human Ephrin type-A Receptor 1 (EphA1), EPHA1 (gene 2041) (P21709 whole entry, looked up): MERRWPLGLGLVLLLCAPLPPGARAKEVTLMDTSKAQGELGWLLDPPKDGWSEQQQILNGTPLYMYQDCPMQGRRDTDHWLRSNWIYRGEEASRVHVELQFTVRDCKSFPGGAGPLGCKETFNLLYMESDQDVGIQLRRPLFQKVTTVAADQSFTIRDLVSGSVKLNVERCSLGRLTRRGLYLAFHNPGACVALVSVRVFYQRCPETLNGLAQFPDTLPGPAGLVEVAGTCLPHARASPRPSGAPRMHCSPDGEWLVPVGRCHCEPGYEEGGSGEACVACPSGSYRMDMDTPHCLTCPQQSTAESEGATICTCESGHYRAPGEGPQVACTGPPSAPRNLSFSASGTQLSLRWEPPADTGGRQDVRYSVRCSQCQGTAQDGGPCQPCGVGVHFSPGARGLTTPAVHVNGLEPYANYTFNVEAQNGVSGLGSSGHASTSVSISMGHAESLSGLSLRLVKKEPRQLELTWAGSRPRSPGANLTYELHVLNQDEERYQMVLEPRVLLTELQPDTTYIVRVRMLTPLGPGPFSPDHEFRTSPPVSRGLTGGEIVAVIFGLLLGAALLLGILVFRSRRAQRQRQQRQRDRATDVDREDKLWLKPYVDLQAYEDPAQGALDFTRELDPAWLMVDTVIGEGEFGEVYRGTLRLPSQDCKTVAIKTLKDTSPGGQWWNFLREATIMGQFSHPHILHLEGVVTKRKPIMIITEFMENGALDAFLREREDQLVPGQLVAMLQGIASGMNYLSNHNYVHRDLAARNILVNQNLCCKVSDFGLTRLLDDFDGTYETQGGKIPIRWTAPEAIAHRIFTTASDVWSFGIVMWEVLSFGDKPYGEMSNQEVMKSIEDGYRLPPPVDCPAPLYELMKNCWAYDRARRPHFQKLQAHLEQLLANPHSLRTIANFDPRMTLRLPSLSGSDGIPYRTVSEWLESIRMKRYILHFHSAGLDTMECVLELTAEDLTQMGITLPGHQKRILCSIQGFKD
# Outline: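 Cell-free kinase activity with recombinant protein, 1 hour after dosing; product separated by electrophoretic mobility shift, fluorescence read. Primary screen at 25 uM in duplicate; hits run as concentration-response up to 50 uM, relative to DMSO.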
# [10] = molecular target: Mitogen-activated protein kinase 3 (Homo sapiens) (UniProt P27361); assay: NVS_ENZ_hMAPK3: NovaScreen (NVS) Enzymatic Assay for human Mitogen-Activated Protein Kinase 3 (MAPK 3) (AID 2283177)
# Outline: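 Chemicals were first tested in duplicate at 25 uM, with hits re-run as concentration series (max 50 uM). Recombinant enzyme activity, measured 1 h post-dose in a cell-free format, was read by fluorescence/mobility shift relative to DMSO.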
# [11] = molecular target: human Mitogen- and Stress-activated Protein Kinase-1 (Msk1), RPS6KA5 (gene 9252) (UniProt O75582); assay: NVS_ENZ_hMsk1: NovaScreen (NVS) Enzymatic Assay for human Mitogen- and Stress-activated Protein Kinase-1 (Msk1) (AID 2283187)
# Outline: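 Chemicals first run in duplicate at 25 uM, with actives followed up in singleton concentration series to 50 uM maximum. Enzyme activity came from substrate/product mobility-shift separation with fluorescence detection after 1 h incubation of the recombinant protein.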
# [12] = molecular target: cAMP-dependent protein kinase catalytic subunit alpha (Homo sapiens) (UniProt P17612); assay: NVS_ENZ_hPKA: NovaScreen (NVS) Enzymatic Assay for human Protein Kinase A (PKA) (AID 2283192)
# Outline: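 Cell-free kinase activity read by fluorescence after mobility-shift separation of substrate and product, 1 h post-dosing. Single-concentration duplicate screen (25 uM) preceded singleton concentration series (top 50 uM); loss of signal versus DMSO.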
# [13] = molecular target: Histone deacetylase 3 (Homo sapiens) (UniProt O15379); assay: NVS_ENZ_hHDAC3: NovaScreen (NVS) Enzymatic Assay for human Histone Deacetylase 3 (HDAC3) (AID 2283163)
# Outline: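 Cell-free enzyme format: loss of fluorescent product after mobility-shift separation, 1 h incubation, recombinant human HDAC3. Single 25 uM duplicate screen first, then concentration series to a 50 uM top for hits; DMSO as baseline.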
# [14] = molecular target: human MAP Kinase-Activated Protein Kinase 2 (MAPKAPK2), MAPKAPK2 (gene 9261) (UniProt P49137); assay: NVS_ENZ_hMAPKAPK2: NovaScreen (NVS) Enzymatic Assay for human MAP Kinase-Activated Protein Kinase 2 (MAPKAPK2) (AID 2283178)
# Outline: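 Chemicals screened in duplicate at 25 uM, then to 50 uM top concentration in concentration-response, against recombinant human MAPKAPK2; substrate conversion read 1 hr post-dosing by fluorescence after electrophoretic mobility-shift separation, loss-of-signal relative to DMSO.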
# [15] = molecular target: human Matrix Metalloproteinase-2 (MMP2), MMP2 (gene 4313) (UniProt P08253); assay: NVS_ENZ_hMMP2: NovaScreen (NVS) Enzymatic Assay for human Matrix Metalloproteinase-2 (MMP2) (AID 2283184)
# Sequence of human Matrix Metalloproteinase-2 (MMP2), MMP2 (gene 4313) (P08253 whole entry, looked up): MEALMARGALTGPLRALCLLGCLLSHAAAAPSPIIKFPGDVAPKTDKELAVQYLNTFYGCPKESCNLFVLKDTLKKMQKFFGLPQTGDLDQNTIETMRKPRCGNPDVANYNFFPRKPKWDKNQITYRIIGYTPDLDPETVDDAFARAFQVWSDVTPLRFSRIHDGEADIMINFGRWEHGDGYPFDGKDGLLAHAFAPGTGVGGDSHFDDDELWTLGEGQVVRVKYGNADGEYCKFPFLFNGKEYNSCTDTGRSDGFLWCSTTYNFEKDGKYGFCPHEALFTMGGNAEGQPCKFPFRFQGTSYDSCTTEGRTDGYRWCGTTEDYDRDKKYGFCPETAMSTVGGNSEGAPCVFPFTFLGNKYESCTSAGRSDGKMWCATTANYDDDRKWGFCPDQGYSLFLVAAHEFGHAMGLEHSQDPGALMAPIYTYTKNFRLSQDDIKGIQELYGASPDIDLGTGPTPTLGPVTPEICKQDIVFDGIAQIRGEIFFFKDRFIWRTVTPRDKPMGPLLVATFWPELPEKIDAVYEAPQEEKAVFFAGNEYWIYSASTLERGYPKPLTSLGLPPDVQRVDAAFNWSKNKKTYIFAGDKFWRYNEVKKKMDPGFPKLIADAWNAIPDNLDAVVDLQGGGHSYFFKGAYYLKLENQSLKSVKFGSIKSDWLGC
# Outline: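 Compounds first screened in duplicate at a single 25 uM, with actives followed up in concentration series. Recombinant human MMP2 cleaves a fluorogenic substrate; fluorescence taken at 1 h, inhibition fitted relative to DMSO.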
# [16] = molecular target: human Matrix Metalloproteinase-9 (MMP9), MMP9 (gene 4318) (UniProt P14780); assay: NVS_ENZ_hMMP9: NovaScreen (NVS) Enzymatic Assay for human Matrix Metalloproteinase-9 (MMP9) (AID 2283190);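 further: cell-free recombinant MMP9 protease activity read by fluorescent substrate signal; active means inhibition seen as loss of fluorescence signal versus DMSO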
# Outline: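 Inhibition was scored as loss of fluorescence signal against DMSO controls. The recombinant protease was exposed to chemicals for 1 hour before reading; initial testing used 25 uM in duplicate.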
# [17] = molecular target: human Insulin Receptor (InsR), INSR (gene 3643) (UniProt P06213); assay: NVS_ENZ_hInsR: NovaScreen (NVS) Enzymatic Assay for human Insulin Receptor (InsR) (AID 2283168)
# Outline: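 Cell-free enzyme assay read 1 h post-dose by fluorescence after substrate/product mobility-shift separation. Duplicate 25 uM primary screen, then singleton concentration-response up to 50 uM for compounds passing threshold; loss of signal vs DMSO.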
# [18] = molecular target: human LYN Proto-Oncogene, Src family Tyrosine Kinase (LynA), LYN (gene 4067) (UniProt P07948); assay: NVS_ENZ_hLynA: NovaScreen (NVS) Enzymatic Assay for human LYN Proto-Oncogene, Src family Tyrosine Kinase (LynA) (AID 2283173)
# Outline: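 Recombinant kinase with fluorescent substrate; product separated from substrate by electrophoretic mobility shift and read 1 h after dosing. Duplicate screen at 25 uM, then concentration-response up to 50 uM; activity scored as signal loss against DMSO.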
# [19] = molecular target: human c-Jun N-terminal Kinases (JNK2), MAPK9 (gene 5601) (UniProt P45984); assay: NVS_ENZ_hJNK2: NovaScreen (NVS) Enzymatic Assay for human c-Jun N-terminal Kinases (JNK2) (AID 2283171)
# Outline: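 Chemicals first tested in duplicate at 25 uM, then in singleton concentration series up to 50 uM, against extracted JNK2 enzyme. Activity loss read by fluorescence with mobility-shift separation 1 h post-dose; DMSO baseline.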
# [20] = molecular target: human FYN Proto-Oncogene, Src family Tyrosine Kinase (Fyn), FYN (gene 2534) (UniProt P06241); assay: NVS_ENZ_hFyn: NovaScreen (NVS) Enzymatic Assay for human FYN Proto-Oncogene, Src family Tyrosine Kinase (Fyn) (AID 2283161)
# Outline: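 Cell-free kinase activity read by fluorescence after mobility-shift separation of substrate and product, 1 h post-dose. Initial single concentration 25 uM in duplicate, then concentration-response follow-up; DMSO baseline.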
structure (smiles),measurement,setting,value
Cc1cc(SC2=C(O)C[C@@](CCc3ccc(N)cc3)(C(C)C)OC2=O)c(C(C)(C)C)cc1CO,AC50,[1],7.01 µM (active)
same,outcome,[2],inactive
CCc1cc(C2=C(C(=O)O)N(c3ccccc3C(F)(F)F)S(=O)(=O)c3ccccc32)cc2c1OCO2,AC50,[3],8.94 µM (active)
same,AC50,[4],29.6 µM (active)
same,outcome,[5],inactive
same,AC50,[6],25 µM (active)
same,outcome,[7],inactive
same,outcome,[8],inactive
CN(C)CCCN(C)CCCN(C)C,AC50,[1],31.8 µM (active)
same,outcome,[5],inactive
same,outcome,[7],inactive
CCCCCCCCCC[N+](C)(C)[O-],outcome,[9],inactive
CS(=O)(=O)c1ccc([C@@H](C[C@H]2CCC(=O)C2)C(=O)Nc2cnccn2)cc1Cl,outcome,[9],inactive
same,outcome,[10],inactive
same,AC50,[8],23.3 µM (active)
COc1ccc(OC(F)(F)F)cc1CN[C@H]1CCCN[C@H]1c1ccccc1,AC50,[1],1.47 µM (active)
same,outcome,[2],inactive
same,outcome,[11],inactive
same,outcome,[7],inactive
same,outcome,[12],inactive
same,outcome,[8],inactive
O=C1c2c(O)cccc2Cc2cccc(O)c21,AC50,[3],4.55 µM (active)
same,outcome,[13],inactive
same,outcome,[14],inactive
same,AC50,[4],0.671 µM (active)
same,AC50,[5],20.3 µM (active)
same,AC50,[15],10.2 µM (active)
same,AC50,[6],8.87 µM (active)
Cc1c(C)c2c(c(C)c1O)CCC(C)(COc1ccc(CC3SC(=O)NC3=O)cc1)O2 (configuration not stated),outcome,[1],inactive
CCCCCCCCCCCCCCOS(=O)(=O)O,AC50,[3],25.4 µM (active)
same,AC50,[6],26 µM (active)
same,AC50,[7],18.6 µM (active)
Cc1ccc(-c2cc(C(F)(F)F)nn2-c2ccc(S(N)(=O)=O)cc2)cc1,outcome,[1],inactive
same,outcome,[5],inactive
same,outcome,[15],inactive
C#CC(O)C(CC)CCCC (configuration not stated),outcome,[9],inactive
same,outcome,[5],inactive
CCCCc1nc2cccnc2n1Cc1ccc(-c2ccccc2-c2nnn[nH]2)cc1,outcome,[9],inactive
same,AC50,[13],17.2 µM (active)
same,outcome,[10],inactive
same,AC50,[4],24.1 µM (active)
same,AC50,[6],22.9 µM (active)
same,AC50,[7],11.6 µM (active)
same,AC50,[8],11.3 µM (active)
CC(C)NCC(O)c1ccc(O)c(O)c1 (configuration not stated),outcome,[2],inactive
same,outcome,[7],inactive
C/C=C/C=C/C(=O)O,AC50,[16],1.24 µM (active)
same,outcome,[7],inactive
O=Cc1ccccc1C=O,AC50,[6],6.96 µM (active)
S=c1[nH]c2ccccc2s1,outcome,[11],inactive
same,outcome,[12],inactive
CC1(C)C(=O)NC(=O)N1CO,outcome,[8],inactive
CC(=O)CC(c1ccccc1)c1c(O)c2ccccc2oc1=O (configuration not stated),outcome,[12],inactive
COc1ccc(C(=O)Nc2nc3ccccc3c(NCc3ccccc3)c2C#N)cc1,AC50,[7],17.7 µM (active)
CC(N)=O,outcome,[17],inactive
same,outcome,[8],inactive
OCC(O)CO,outcome,[16],inactive
CC(C)COC(=O)CCCCC(=O)OCC(C)C,outcome,[2],inactive
NC(=Nc1ccccc1)Nc1ccccc1,outcome,[10],inactive
O=C1CCCCC1,outcome,[10],inactive
O=C1NC(=O)C(c2ccccc2)(c2ccccc2)N1,outcome,[2],inactive
same,outcome,[18],inactive
same,outcome,[7],inactive
CCCCCCCCCCCCCCCCO,outcome,[2],inactive
same,outcome,[19],inactive
O=C(Oc1ccccc1)c1cccc(C(=O)Oc2ccccc2)c1,outcome,[2],inactive
same,outcome,[12],inactive
O=C(O)c1[nH]n(-c2ccc(S(=O)(=O)O)cc2)c(=O)c1N=Nc1ccc(S(=O)(=O)O)cc1,AC50,[4],23.6 µM (active)
same,AC50,[5],12.3 µM (active)
same,AC50,[6],23.6 µM (active)
O=C(O)CC(O)(CC(=O)O)C(=O)O,outcome,[20],inactive
same,outcome,[2],inactive
same,outcome,[19],inactive
same,outcome,[10],inactive
Nc1nc(=S)c2[nH]cnc2[nH]1,AC50,[4],27.1 µM (active)
same,outcome,[5],inactive
same,AC50,[15],18.8 µM (active)
same,AC50,[16],39.2 µM (active)
O=C(O)c1cccnc1,outcome,[10],inactive
CC(C)(C)c1ccccc1,AC50,[4],19.4 µM (active)
same,outcome,[12],inactive
Nc1nc(Cl)nc2c1ncn2[C@H]1C[C@H](O)[C@@H](CO)O1,AC50,[7],9.18 µM (active)
C=CCCCCCCCCCCCC,outcome,[10],inactive
c1ccc2occc2c1,outcome,[15],inactive
same,outcome,[16],inactive
Oc1ccccc1O,outcome,[8],inactive
NC=O,outcome,[10],inactive
